Screens from PubChem.
In the library only some 3.4% were active in any assay of this set; here they are far more common.
PP5 inh: PP5 (human) phosphatase inhibition; P53041; purified PP5c, OMFP substrate fluorescence; inhibition, % at 6.7 µM; 320,000 compounds, 0.18% hits; AID 1987;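 active means inhibition above the campaign's mean inhibition across all tested compounds plus 3 SD, cut at about 9.5% in these data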;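 further: 0% = DMSO only and 100% = 100 µM cantharidin control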
PAFAH1B2 inh: inhibitors of human PAFAH1B2. inhibition, % at 3.39 µM. 340,000 compounds, 1.2% hits. recombinant PAFAH1B2, FP-rhodamine activity probe, fluorescence polarization;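 active means inhibition above the mean of all tested compounds plus 3 SD, cut at about 24% in these data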;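 further: 0% = enzyme with DMSO and 100% = wells lacking PAFAH1B2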
pPAFAH inh: pPAFAH (human) enzyme inhibition. inhibition, % at 3.39 µM. Q13093. recombinant pPAFAH, FP-rhodamine probe fluorescence polarization. 330,000 compounds, 1.5% hits;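 active means inhibition above the mean inhibition across the screen plus 3 SD, cut at about 25% in these data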;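 further: inhibitors block binding of the rhodamine activity-based probe so polarization drops; 0% = enzyme with DMSO and 100% = wells lacking pPAFAH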
PAFAH1B3 FP inh: blocks human PAF acetylhydrolase 1B catalytic subunit 3; recombinant PAFAH1B3, FP-rhodamine probe, fluorescence polarization; Q15102; 340,000 compounds, 0.28% hits; inhibition, % at 3.39 µM;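 active means inhibition above the screen-wide average of all tested compounds plus 3 SD, cut at about 25% in these data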;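 further: 0% = enzyme with DMSO only and 100% = wells lacking PAFAH1B3 protein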
PP1 counter: PP1-alpha (human) inhibition in PP5 counter-screen. purified PP1alpha, OMFP fluorescence. P62136. inhibition, % at 6.7 µM. 320,000 compounds, 0.9% hits;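 active means inhibition above the mean inhibition of all tested compounds plus 3 SD, computed separately for each screening campaign, cut at about 15% in these data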
Target sequence (P62136 whole entry, looked up): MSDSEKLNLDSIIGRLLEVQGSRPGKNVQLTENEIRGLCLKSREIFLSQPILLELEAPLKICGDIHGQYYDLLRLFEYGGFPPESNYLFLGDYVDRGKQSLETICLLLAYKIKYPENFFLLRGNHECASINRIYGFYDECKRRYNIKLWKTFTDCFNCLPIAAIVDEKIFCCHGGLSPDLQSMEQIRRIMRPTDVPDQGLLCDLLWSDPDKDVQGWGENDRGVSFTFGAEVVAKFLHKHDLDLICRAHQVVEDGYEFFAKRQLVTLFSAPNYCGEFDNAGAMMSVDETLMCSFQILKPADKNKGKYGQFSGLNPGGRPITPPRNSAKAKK
PAFAH2 inh: PAFAH2 (human) inhibition; Q99487; recombinant PAFAH2, FP-rhodamine activity probe, fluorescence polarization; inhibition, % at 3.39 µM; 340,000 compounds, 0.99% hits; AID 492956;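 active means inhibition above the mean over all tested compounds plus 3 SD, cut at about 30% in these data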;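 further: inhibitors block probe labeling of enzyme so polarization drops; 0% = enzyme with DMSO and 100% = wells lacking PAFAH2 protein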
* marks the source's active call; other numbers are inactive results; . = no result shown.

SMILES	PP5 inh	PAFAH1B2 inh	pPAFAH inh	PAFAH1B3 FP inh	PP1 counter	PAFAH2 inh
Cc1[nH]c2ccccc2c1/C=C(\C#N)C(=O)NCC1CCCO1 (stereo not drawn)	1	0	0	6	2	-1
Cc1c(Br)c(O)c(Br)c(O)c1/C=N/n1c(-c2ccccc2)n[nH]c1=S	0	14	14	35*	0	22
COc1cc(-c2nnc(SCC(=O)N3CCOCC3)o2)cc(OC)c1OC	1	-5	7	7	-2	1
Cc1ccc(C(=O)NN2CC(O)=C(c3nc(-c4cccc([N+](=O)[O-])c4)cs3)C2=N)cc1	3	5	10	3	17*	4
Cc1c(/C=N\NC(=O)C2COc3ccc(C(C)(C)C)cc3O2)c2ccccc2n1C (stereo not drawn)	8	-1	27*	6	6	-11
O=C(CCSc1ccc(Cl)cc1)N1CCCCCC1	-1	66*	6	2	-1	8
Cc1ccc(C(=O)OC2CCOC2=O)cc1NC(=O)c1ccco1 (stereo not drawn)	-1	1	5	-1	0	0
CCCOc1ccc(/C=N/NC(=S)Nc2ccccc2[N+](=O)[O-])c(O)c1	0	.	15	.	15*	.
O=C(Nc1ccc(Cl)c(Cl)c1)Nc1nccs1	7	-3	-16	-5	18*	-16
O=S(=O)(Nc1cc(S(=O)(=O)N2CCCC2)ccc1O)c1ccc(Cl)s1	.	3	.	6	.	1
O=C(/C=C/c1ccccc1)NNC(=O)c1ccco1	-1	-2	-1	3	-5	-5
Cc1cccc(C2=NN(c3ccccc3)[C@@H](C(=O)N3CCOC3=O)[C@@H]2c2ccccc2)c1	.	5	7	11	.	0
CCS(=O)(=O)Nc1cccc(C(=O)O)c1	0	.	3	.	-3	.
S=c1[nH]nc(CSCc2ccccc2Cl)n1-c1ccccc1	0	6	27*	-1	-2	-2
O=C(O)c1cn(-c2ccccc2)nc1C(=O)O	-1	-4	-3	1	0	-3
CCC(=O)Nc1ccc2nc3c(=O)[nH]c(=S)[nH]c3nc2c1	0	7	26*	12	3	13
CCOC(=O)c1c(NC(=O)Cn2cnc3scc(-c4ccc(C)cc4)c3c2=O)sc(C)c1C	1	1	-1	-13	16*	-5
COc1ccccc1CCC(=O)NNC(=O)c1ccccc1	2	0	-3	-5	-2	-4
Oc1ccc(NCc2ccccc2OCc2ccccc2)cc1	5	4	26*	21	1	8
COc1ccccc1C(=O)NCCNC(=O)c1ccco1	2	4	0	7	2	6
O=C(O)C1CC=CCC1C(=O)N1CCN(c2nc(-c3ccccc3)c3ccccc3n2)CC1 (stereo not drawn)	3	0	2	0	5	2
COc1ccc(CNC(=O)COC(=O)c2ccc(C(=O)c3ccccc3)cc2)cc1	.	5	31*	13	.	-1
Cc1ccc(C(=O)c2sc(Nc3ccccc3)c(C#N)c2N)cc1	6	6	24	-3	1	7
O=C(N=Nc1c(O)[nH]c2ccc(F)cc12)c1ccc(NS(=O)(=O)c2cccs2)cc1	1	-1	6	7	-1	-8
Nc1ccc(Br)c2c1C(=O)c1ccccc1C2=O	6	.	25*	.	3	.
O=C(CNC(=O)c1cccs1)N/N=C/c1ccc(Cl)cc1	4	0	2	2	-2	-1
CC(NC(=O)c1ccccc1F)C12CC3CC(CC(C3)C1)C2 (stereo not drawn)	3	27*	6	11	0	8
Oc1c(Br)cc(/C=N/n2c(-c3ccccc3)n[nH]c2=S)c(O)c1Br	.	8	.	28*	.	45*
